In PubChem BioAssay (NCI) one finds growth data, which are given here for 28 molecules.

About 83,000 compounds went through this panel and 20% of them were active in at least one assay; those are over-represented in the sample as a whole.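 Method: cells in 96-well plates; compound added at one concentration; 48 h incubation; percent growth measured; values under 10 scored active.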 Values without a mark were called inactive. The source made the active and inactive calls.

Holding throughout (test): NCI-60 one-dose screen, 48 h (100 = growth as untreated, 0 = no growth, -100 = all killed)
Common to all, as to conditions: 10 µM unless noted

Assay [1] deals with T-47D breast.
The test system of assay [2] is BT-549 breast.
In assay [3] the test system is MDA-MB-435 melanoma.
In assay [4] the test system is SW-620 colon.
Assay [5] deals with MCF7 breast.
The test system of assay [6] is HCT-116 colon.
Assay [7] relates to HCC-2998 colon.
In assay [8] the test system is KM12 colon.

For `Nc1nc(-c2cc3c(cc2Cl)NC(=O)/C3=C/c2ccc(Cl)cc2)cs1`, the growth in assay [1] was 18.1%; in assay [2], 26.3%; in assay [3] it was 1.64% (active); in assay [4] it was 30%; in assay [5] it was 16.8%; in assay [6] it was 24.2%. Moreover, the figures for the growth in assay [7] and in assay [8] were 73.3% and 36%, respectively.

Take `COc1cccc(-c2nc3sccn3c2-c2ccnc(NCCNC(=O)c3ccccc3)n2)c1`: the growth was 61.9% in assay [1]; 85.1% in assay [2]; 55.2% in assay [3]; 114% in assay [4]; 81.7% in assay [5]; 81.8% in assay [6]. The growth in assay [7] is 114%; in assay [8] it was 87.8%.

Consider `COc1ccc(C[C@H](N)C(=O)N[C@@H]2[C@@H](CO)OC(n3cnc4c(N(C)C)ncnc43)[C@@H]2O)cc1` (some centres undefined), for which the growth is -8.69% (active) in assay [1]; -72.1% (active) in assay [2]; -85.4% (active) in assay [3]; -67.8% (active) in assay [4]; -7.03% (active) in assay [5]; -84.6% (active) in assay [6]. The figures for the growth in assay [7] and in assay [8] were -94.6% (active) and -85.2% (active), respectively.

For the molecule `COc1ccc(CCNC=O)cc1OC`, the growth in assay [1] is 99.7%; in assay [2] it was 96.1%; in assay [3], 103%; in assay [4], 93.4%; in assay [5], 94.1%; in assay [6], 100%. Also, the values for the growth in assay [7] and in assay [8] were 104% and 102%, respectively.

For the molecule `C=C1C(=O)O[C@H]2[C@H]1CC/C(COC(=O)CCCC(=O)OC/C1=C/CC[C@@]3(C)O[C@H]3[C@H]3OC(=O)C(=C)[C@@H]3CC1)=C\CC[C@@]1(C)O[C@@H]21`, the growth is 14.9% in assay [1]; -4.94% (active) in assay [2]; 4.28% (active) in assay [3]; -35.9% (active) in assay [4]; 8.68% (active) in assay [5]; -53% (active) in assay [6]. In addition, the values for the growth in assay [7] and in assay [8] were 64.9% and 26%, respectively.

For `O=C(Nc1cccc([N+](=O)[O-])c1)c1ccc2ccccc2c1O`, the growth in assay [1] was 35.8%; in assay [2] it was 80%; in assay [3], 49.7%; in assay [4], 74%; in assay [5], 77%; in assay [6], 59.4%. In addition, the growth in assay [7] was 67%; in assay [8], 79.1%.

As to `O=C(CSc1nnc(-c2cc3c([nH]c4ccccc43)c(-c3cccc(O)c3)n2)n1-c1ccccc1)c1ccccc1`, the growth in assay [1] is 53%; in assay [2] it was 56%; in assay [3], -33.3% (active); in assay [4], 50%; in assay [5], 13.7%; in assay [6], 29.7%. In addition, the growth in assay [7] is 96%; in assay [8] it was 60.1%.

As to `O=C(NCCNc1nccc(-c2c(-c3cccc(O)c3)nc3sccn23)n1)c1cccc(C(F)(F)F)c1`, the growth was 69.5% in assay [1]; 88% in assay [2]; 21.7% in assay [3]; 107% in assay [4]; 75.3% in assay [5]; 74.3% in assay [6]. Also, the growth is 117% in assay [7] and 80.9% in assay [8].

For `S=C=NP1(N=C=S)=NP(N=C=S)(N=C=S)=NP(N=C=S)(N=C=S)=NP(N=C=S)(N=C=S)=N1` (centres undefined), the growth in assay [1] was 82.3%; in assay [2] it was 80.4%; in assay [3], 104%; in assay [4], 108%; in assay [5] it was 91%; in assay [6], 98.8%. The growth in assay [7] and in assay [8] was 102% in each case.

Take `CNCCCOc1c(Br)cc(CCNC(=O)/C(Cc2ccc(OC)c(Br)c2)=N/O)cc1Br`: the growth in assay [1] is 54.7%; in assay [2] it was 56.8%; in assay [3] it was 41%; in assay [4], 41%; in assay [5], 19%; in assay [6], 19.8%. In addition, the growth in assay [7] was 46%; in assay [8], 42.1%.

As for `O=C(NCCNc1nccc(-c2c(-c3cccc(O)c3)nc3sccn23)n1)c1ccccc1`, the growth in assay [1] is 58.6%; in assay [2], 61.4%; in assay [3], 24%; in assay [4], 78.2%; in assay [5], 38.1%; in assay [6], 42.5%. Further, the growth is 97.8% in assay [7] and 75.9% in assay [8].

Consider `CN[C@@H](CCCNC(N)=NC/C=C(/C)CCC=C(C)C)C(=O)N(C)[C@@H](CCCNC(N)=NCC=C(C)C)C(=O)N[C@H](C)[C@H](OS(=O)(=O)O)c1ccc(OS(=O)(=O)O)c(COS(=O)(=O)O)c1`, for which the growth in assay [1] is 98.1%; in assay [2], 107%; in assay [3], 113%; in assay [4] it was 108%; in assay [5] it was 97.7%; in assay [6], 101%. Further, the values for the growth in assay [7] and in assay [8] were 105% and 100%, respectively.

In the case of `NC(=NCCCOc1ccc(F)cc1)Nc1ccc(Cl)c(Cl)c1`, the growth in assay [1] was 29.2%; in assay [2] it was 91.2%; in assay [3], 79%; in assay [4] it was 60.4%; in assay [5], 18.1%; in assay [6] it was 45.6%. Moreover, the values for the growth in assay [7] and in assay [8] were -45.7% (active) and 76.5%, respectively.

As for `C=C1C(=O)O[C@H]2[C@H]1CC/C(COC(=O)n1ccnc1C)=C\CC[C@@]1(C)O[C@@H]21`, the growth in assay [1] was 85%; in assay [2], 97.3%; in assay [3] it was 99.5%; in assay [4], 85%; in assay [5], 87.8%; in assay [6], 89%. Besides, the growth in assay [7] and in assay [8] was 103% in each case.

Take `CCC1S/C(=N\N=C(/C)c2cc3ccccc3o2)N(c2ccccc2)C1=O` (centres undefined): the growth in assay [1] was 85.1%; in assay [2] it was 234%; in assay [3] it was 107%; in assay [4] it was 106%; in assay [5], 162%; in assay [6], 80.8%. Besides, the growth in assay [7] was 113%; in assay [8], 114%.

For `CCNc1ncnc2n[nH]nc12`, the growth in assay [1] was 99.2%; in assay [2], 94%; in assay [3], 99.5%; in assay [4] it was 95.8%; in assay [5], 98.3%; in assay [6] it was 98.8%. In addition, the growth in assay [7] is 106%; in assay [8] it was 105%.

As to `C=CC(C)(O)CCC1C(=C)CCC2C(C)(C)CCCC12C` (centres undefined), the growth in assay [1] was 99.4%; in assay [2], 111%; in assay [3], 107%; in assay [4], 111%; in assay [5] it was 92.7%; in assay [6] it was 107%. In addition, the growth in assay [7] is 99.5%; in assay [8], 99.8%.

On to `CCc1cccc(C)c1NC(=O)c1sc2nc3c(cc2c1N)CCCCC3`, for which the growth was 46.7% in assay [1]; 58.3% in assay [2]; -16.9% (active) in assay [3]; 23.8% in assay [4]; 18.9% in assay [5]; 21.1% in assay [6]. The growth was 54.7% in assay [7] and 23% in assay [8].

`CC(C)C1(C(C)C)NC(=O)NC1=O`: the growth was 109% in assay [1]; 111% in assay [2]; 114% in assay [3]; 127% in assay [4]; 101% in assay [5]; 98.5% in assay [6]. Further, the growth in assay [7] was 102%; in assay [8], 138%.

As to `Cc1cc(NC(=O)c2cccc(C(F)(F)F)c2)ccc1-n1ccc2c(NC(=O)c3ccccc3)nccc21`, the growth in assay [1] is 78.8%; in assay [2], 88.7%; in assay [3], 105%; in assay [4], 110%; in assay [5], 103%; in assay [6], 83.5%. In addition, the growth was 115% in assay [7] and 100% in assay [8].

As to `O=C(Cn1c2ccccc2c2ccncc21)N/N=C/c1cc(O)c(O)c(O)c1`, the growth in assay [1] was 98.2%; in assay [2], 107%; in assay [3] it was 111%; in assay [4], 109%; in assay [5] it was 106%; in assay [6], 101%. In addition, the values for the growth in assay [7] and in assay [8] were 105% and 95.3%, respectively.

In the case of `O=C1COc2ccccc2C(=O)N1CCCCNc1ccccc1`, the growth in assay [1] is 73.3%; in assay [2], 46%; in assay [3], 98.1%; in assay [4], 92.3%; in assay [5], 82.8%; in assay [6], 77.4%. Besides, the growth is 94.5% in assay [7] and 79.9% in assay [8].

With `CN1C(=O)C2(SCC(C(=O)NCC(=O)OC(C)(C)C)N2C(=O)C2CCCCC2)c2ccccc21` (centres undefined), the growth in assay [1] was 82.9%; in assay [2] it was 109%; in assay [3] it was 104%; in assay [4], 98.7%; in assay [5], 97.9%; in assay [6], 96.3%. The results for the growth in assay [7] and in assay [8] were 106% and 101%, respectively.

Take `O=C(Nc1ccc(-n2ccc3c(NC(=O)c4ccccc4)ncnc32)cc1)Nc1ccc(Cl)c(Cl)c1`: the growth was 33.5% in assay [1]; 33.3% in assay [2]; 5.82% (active) in assay [3]; -2.62% (active) in assay [4]; 0.297% (active) in assay [5]; -82.8% (active) in assay [6]. Also, the growth is 32.7% in assay [7] and -8.64% (active) in assay [8].

Regarding `O=C(Nc1cccc(-n2ccc3c(NC(=O)c4ccccc4)nccc32)c1)Nc1cc(C(F)(F)F)cc(C(F)(F)F)c1`, the growth in assay [1] was 55%; in assay [2] it was 2.85% (active); in assay [3], -34.1% (active); in assay [4] it was 21.2%; in assay [5], 13.6%; in assay [6], -15.8% (active). For the same molecule, the growth was 13.2% in assay [7] and -15.2% (active) in assay [8].

In the case of `COC(=O)c1oc2c(C(C)=O)c(OCCCN(C)C)ccc2c1C`, the growth in assay [1] was 103%; in assay [2], 215%; in assay [3], 107%; in assay [4] it was 106%; in assay [5], 148%; in assay [6], 53.9%. In addition, the figures for the growth in assay [7] and in assay [8] were 116% and 100%, respectively.

As for `FC(F)(F)c1cn(CCN2CCOCC2)c2ncnc(Cl)c12`, the growth in assay [1] was 95.1%; in assay [2] it was 93.6%; in assay [3], 56.5%; in assay [4], 53.7%; in assay [5] it was 97.5%; in assay [6] it was 15.4%. In addition, the growth in assay [7] was 75.2%; in assay [8], 101%.

Take `COc1cccc(-c2nc3sccn3c2-c2ccnc(NCCNC(=O)Nc3cccc(C(F)(F)F)c3)n2)c1`: the growth is 42.9% in assay [1]; 71.9% in assay [2]; 21.5% in assay [3]; 88.9% in assay [4]; 54.8% in assay [5]; 44.6% in assay [6]. The figures for the growth in assay [7] and in assay [8] were 40.8% and 33.5%, respectively.
